Results on four compounds are retold here after PubChem BioAssay.

The source made the active and inactive calls.

Test [1] is described as follows: optical density shifts of acrAB sulA E. coli – strain DRC41, OD650, 48 h, E. coli filamentation inducer project, primary screen (AID 1152).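 Also: E. coli MC1000 strain DRC41 lacking acrAB efflux pump and sulA.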 The following applies: higher = more signal, called active from +8 up or from −8 down.
Test [2] in a line: probe aLefty1 binding on compound microarray – biochemical, small-molecule microarray, 635/667 nm fluorescence, primary screen (AID 1153).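 Also: score merges spot fluorescence with signal-to-noise ratio from the scanned slide images.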 The following applies: higher = more signal.
Test [3] in a line: plasmodial surface anion channel blockers, osmotic lysis – cell-based, P. falciparum Indochina, OD700, 1 h, primary screen (AID 1154). As to conditions: P. falciparum Indochina infected RBC osmotic lysis, higher = more signal, called active from +8 up or from −8 down.
A short description of test [4]: plasmodial surface anion channel blockers, osmotic lysis – cell-based, P. falciparum Indochina, OD700, 2 h, primary screen (AID 1155).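 Also: lysis reports solute entry through the parasite surface anion channel PSAC.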 As to conditions: P. falciparum Indochina infected erythrocytes, higher = more signal, called active from +8 up or from −8 down.
A short description of test [5]: changes in parasitized red cell lysis, either direction – P. falciparum Indochina, OD700, 3 h, PSAC antagonist project, primary screen (AID 1156). The following applies: P. falciparum-infected erythrocytes, osmotic lysis, higher = more signal, called active from +8 up or from −8 down.
Test [6] can be described thus: plasmodial surface anion channel blockers, osmotic lysis – cell-based, P. falciparum Indochina, OD700, 18 h, primary screen (AID 1157). The following applies: P. falciparum Indochina infected erythrocytes, osmotic lysis OD700, 18 h; higher = more signal, called active from +8 up or from −8 down.
Test [7] can be described thus: S6 kinase pathway phospho-S6 level changes – cell-based, A549, cytoblot, luminescence, serum-stimulated, primary screen (AID 1158).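 Also: serum-stimulated A549 lung adenocarcinoma cells; signal is phosphorylated S6 detected by cytoblot immunostaining with HRP secondary.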 The following applies: 5 h, higher = more signal.
For test [8], the target named is NADPH oxidase 2 (Homo sapiens) (UniProt P04839). Description: compounds shifting NOX2 Amplex Red fluorescence – cell-based, HEK293-NOX2, PMA-stimulated, NOX inhibitor project, primary screen (AID 1159). Also: test concentration not given here. The following applies: 45 min, higher = more signal, called active from +8 up or from −8 down.
Test [9] deals with NADPH oxidase 4 (Homo sapiens) (UniProt Q9NPH5). Kind of test: compounds shifting NOX4 Amplex Red fluorescence – cell-based, HEK293-NOX4, tetracycline-induced, NOX inhibitor project, primary screen (AID 1160). As to conditions: HEK293-NOX4, Amplex Red H2O2 fluorescence, 45 min; higher = more signal, called active from +8 up or from −8 down.
Test [10] addresses NADPH oxidase 5 (Homo sapiens) (UniProt Q96PH1). Description: compounds shifting NOX5 Amplex Red fluorescence – cell-based, HEK293-NOX5, NOX inhibitor project, primary screen (AID 1161). The following applies: HEK293-NOX5, ionomycin, 45 min, higher = more signal.
Test [11] is described as follows: compound effects on lung adenocarcinoma cell viability – A549, calcein-AM fluorescence, 48 h, basal, profiling panel (AID 1162). Also: test concentration not given here. The following applies: higher = more signal.
Test [12] can be described thus: compound effects on differentiated 3T3-L1 adipocyte viability – cell-based, 3T3-L1 adipocytes, calcein-AM fluorescence, 48 h, basal, profiling panel (AID 1163). Also: test concentration not given here. As to conditions: 3T3-L1 adipocytes viability, higher = more signal.
Test [13] can be described thus: compound effects on hepatocellular carcinoma cell viability – HepG2, calcein-AM fluorescence, 48 h, basal, profiling panel (AID 1164). Also: test concentration not given here. As to conditions: higher = more signal.
Test [14] is described as follows: compound effects on multiple myeloma cell viability – MM1S, calcein-AM fluorescence, 48 h, basal, profiling panel (AID 1165). Also: test concentration not given here. As to conditions: higher = more signal.
Test [15] in a line: calcein-AM signal in unstimulated myeloma cells – cell-based, calcein-AM fluorescence, 48 h, PK04 Diversity Set, profiling panel (AID 1166).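 Also: cells grown under basal conditions without added stimulus; test concentration not given here.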 As to conditions: RPMI8226 myeloma viability, higher = more signal.
A short description of test [16]: JC-1 mitochondrial signal, unstimulated HepG2 cells – cell-based, JC-1 fluorescence, 24 h, 100 nL compound, profiling panel (AID 1167). Also: test concentration not given here. As to conditions: HepG2 mitochondrial potential, higher = more signal.
Test [17] in a line: JC-1 mitochondrial signal, unstimulated adipocytes – cell-based, JC-1 fluorescence, 3T3-L1 adipocytes, 24 h, 100 nL compound, profiling panel (AID 1168). Also: test concentration not given here. As to conditions: JC-1 mitochondrial fluorescence, higher = more signal, called active from +8 up or from −8 down.
The nature of test [18]: JC-1 mitochondrial signal, unstimulated myeloma cells – cell-based, JC-1 fluorescence, RPMI8226, 24 h, 100 nL compound, profiling panel (AID 1169). Also: test concentration not given here. As to conditions: JC-1 mitochondrial potential fluorescence, higher = more signal.
The nature of test [19]: JC-1 mitochondrial signal, unstimulated MM1S myeloma – cell-based, JC-1 fluorescence, 24 h, 100 nL compound, profiling panel (AID 1170). Also: test concentration not given here. As to conditions: MM1S mitochondrial potential, higher = more signal.
The nature of test [20]: resazurin metabolic signal in A549 cells – cell-based, resazurin fluorescence, 24 h, PK04 Diversity Set, profiling panel (AID 1171). Also: test concentration not given here. The following applies: A549 viability, higher = more signal, called active from +8 up or from −8 down.

Chain of NADPH oxidase 2 (Homo sapiens) (P04839 whole entry, looked up): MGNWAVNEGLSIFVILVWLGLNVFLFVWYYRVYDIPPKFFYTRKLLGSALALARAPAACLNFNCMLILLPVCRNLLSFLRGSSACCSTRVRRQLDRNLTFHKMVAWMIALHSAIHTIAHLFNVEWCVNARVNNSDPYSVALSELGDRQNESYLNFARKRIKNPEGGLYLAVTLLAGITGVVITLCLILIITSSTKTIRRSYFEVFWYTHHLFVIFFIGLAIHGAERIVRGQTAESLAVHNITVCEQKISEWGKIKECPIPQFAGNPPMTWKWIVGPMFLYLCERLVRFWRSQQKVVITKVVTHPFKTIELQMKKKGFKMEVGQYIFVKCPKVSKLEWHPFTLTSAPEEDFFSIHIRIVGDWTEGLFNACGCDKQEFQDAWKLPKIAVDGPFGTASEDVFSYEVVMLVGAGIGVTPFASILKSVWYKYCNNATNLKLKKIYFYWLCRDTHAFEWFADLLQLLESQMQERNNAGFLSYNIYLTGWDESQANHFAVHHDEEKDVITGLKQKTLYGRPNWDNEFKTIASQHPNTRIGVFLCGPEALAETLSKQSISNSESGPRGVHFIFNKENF
Chain of NADPH oxidase 4 (Homo sapiens) (Q9NPH5 whole entry, looked up): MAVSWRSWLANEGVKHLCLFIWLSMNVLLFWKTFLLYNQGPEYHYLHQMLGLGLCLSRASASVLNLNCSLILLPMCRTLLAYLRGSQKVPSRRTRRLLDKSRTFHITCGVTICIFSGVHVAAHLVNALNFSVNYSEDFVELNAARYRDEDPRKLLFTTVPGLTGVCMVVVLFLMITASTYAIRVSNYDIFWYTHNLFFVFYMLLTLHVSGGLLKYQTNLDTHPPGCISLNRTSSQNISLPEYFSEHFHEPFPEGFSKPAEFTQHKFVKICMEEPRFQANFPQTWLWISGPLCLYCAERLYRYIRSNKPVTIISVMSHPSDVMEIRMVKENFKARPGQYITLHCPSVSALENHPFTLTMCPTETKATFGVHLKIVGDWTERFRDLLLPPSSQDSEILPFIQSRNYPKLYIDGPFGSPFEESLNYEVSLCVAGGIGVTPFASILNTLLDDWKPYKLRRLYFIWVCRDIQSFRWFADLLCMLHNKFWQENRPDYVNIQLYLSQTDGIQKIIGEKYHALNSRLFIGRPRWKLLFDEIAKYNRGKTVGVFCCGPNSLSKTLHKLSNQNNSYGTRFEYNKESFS
Chain of NADPH oxidase 5 (Homo sapiens) (Q96PH1 whole entry, looked up): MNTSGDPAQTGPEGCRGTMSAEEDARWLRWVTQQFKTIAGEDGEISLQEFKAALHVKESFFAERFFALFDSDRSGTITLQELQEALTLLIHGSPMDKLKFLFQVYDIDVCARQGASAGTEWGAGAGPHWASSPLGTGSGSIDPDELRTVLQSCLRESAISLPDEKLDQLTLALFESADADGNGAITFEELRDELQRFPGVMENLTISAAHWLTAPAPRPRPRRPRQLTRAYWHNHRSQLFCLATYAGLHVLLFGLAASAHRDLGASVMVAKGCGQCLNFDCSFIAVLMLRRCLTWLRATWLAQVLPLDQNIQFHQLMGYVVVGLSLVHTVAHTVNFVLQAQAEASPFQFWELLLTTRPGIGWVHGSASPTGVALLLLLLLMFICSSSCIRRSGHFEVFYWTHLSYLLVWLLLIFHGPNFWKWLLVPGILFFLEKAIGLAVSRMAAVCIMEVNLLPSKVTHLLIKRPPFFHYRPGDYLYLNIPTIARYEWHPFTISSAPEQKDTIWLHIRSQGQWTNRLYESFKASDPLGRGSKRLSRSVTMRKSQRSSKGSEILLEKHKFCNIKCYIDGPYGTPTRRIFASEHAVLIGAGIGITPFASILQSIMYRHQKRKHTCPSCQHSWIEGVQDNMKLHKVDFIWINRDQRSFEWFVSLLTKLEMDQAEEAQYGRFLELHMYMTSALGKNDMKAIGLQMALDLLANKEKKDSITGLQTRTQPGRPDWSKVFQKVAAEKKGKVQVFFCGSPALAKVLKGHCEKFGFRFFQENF

Regarding `CC(C)N1CC=CC23O[C@@H]4C=CCOC(=O)[C@@H]4[C@H]2C(=O)N(CCCCCO)[C@@H]3C1=O` (stereo not given in full), the z-score in test [1] was 2.79 (inactive); in test [3] it was 0.641 (inactive); in [4], 0.0869 (inactive); in test [5], 0.204 (inactive); in test [6] it was 0.236 (inactive); in test [7] it was 1.73. Further, the z-score in test [8] was 0.865 (inactive); in test [9], 0.225 (inactive); in [10], 1.44; in [11], 0.522; in test [12], 1.45; in [13] it was -1.25. Also, the z-score in test [14] is 1.01; in [15] it was 0.512; in [16], -0.448; in test [17], -0.709 (inactive); in test [18], 0.565; in test [19], -0.41. The z-score in test [20] was 0.0829 (inactive). For the same compound, the composite z-score in test [2] came out at 0.19.
As for `O=C1O[C@@H](c2ccccc2)[C@@H](c2ccccc2)N2[C@@H](c3ccc(OCCO)cc3)[C@]3(C(=O)Nc4ccc(C#CC5=CCCCC5)cc43)[C@@H](C(=O)N3CCCCCCC3)[C@H]12`, the z-score in test [1] is 0.343 (inactive); in [3] it was 3.46 (inactive); in test [4], 1.85 (inactive); in [5], 0.501 (inactive); in [6] it was 1.03 (inactive); in [7], -0.262. Besides, the z-score in test [8] is 0.463 (inactive); in [9], 0.159 (inactive); in [10], 0.293; in [11] it was -0.364; in test [12], 0.284; in [13], 1.1. Besides, the z-score in [14] was -0.446; in test [15] it was -1.31; in test [16], 0.226; in [17], -4.13 (inactive); in [18] it was -0.831; in test [19], -1.14. Besides, the z-score in [20] was -0.207 (inactive). For the same compound, the composite z-score in test [2] stood at 2.14.
As to `CC(C)C(=C=CC[C@H](O)c1ccc(CO)o1)CCO`, the z-score in test [1] is -0.543 (inactive); in test [3], 1.77 (inactive); in [4], 0.408 (inactive); in test [5] it was 0.186 (inactive); in test [6] it was -0.012 (inactive); in test [7] it was -0.516. The z-score in [8] is 0.228 (inactive); in [9] it was -0.345 (inactive); in test [10], -0.21; in [11] it was -0.0934; in test [12], -0.33; in [13], -0.0026. Moreover, the z-score was -1.25 in test [14]; -0.2 in test [15]; -0.427 in test [16]; -0.0538 (inactive) in test [17]; -0.533 in [18]; 0.019 in test [19]. The z-score in test [20] was -0.507 (inactive). Further, the composite z-score in test [2] was 0.0494.
As for `CC(C)[C@@H](C(=O)O)n1cc(C2(O)CCCCC2)nn1`, the z-score in test [1] was -0.0464 (inactive); in [3] it was -0.477 (inactive); in [4], -0.436 (inactive); in [5], -2.15 (inactive); in test [6], -0.89 (inactive); in test [7], 0.0556. In addition, the z-score was -1.09 (inactive) in test [8]; -0.176 (inactive) in [9]; -0.658 in test [10]; 0.566 in test [11]; 1.51 in test [12]; -0.294 in test [13]. The z-score in test [14] is 0.248; in test [15], 0.215; in [16], 0.727; in [17], 0.639 (inactive); in test [18], -0.302; in test [19], -0.394. Further, the z-score in [20] was 0.194 (inactive). Moreover, the composite z-score in test [2] was -0.188.
